Assay results reported in PubChem BioAssay (Tox21).
“And” between values parts separate entries of the source, which are not always exact repeats. Equal entries are not always repeated. Results filed as inconclusive are left out. A call without a number means that no potency is given here. Some compounds were tested as several samples or in several runs, with calls that do not always agree. The source made the active and inactive calls. Unless noted, the call rests on the fitted dose curve; in most records, active means well fitted curve in the direction sought with a large enough effect in the repeat runs; inconclusive means weak or mixed curves; inactive means no such curve, though single readings can be large; an effect the other way counts as inactive or inconclusive.

Assays:
[1] = qHTS assay to identify small molecule agonists of H2AX - cell viability counter screen (AID 1224847; calls by dose curve;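 further: wild-type CHO-K1 cells; top concentration of the series differs between compounds; nearly all actives have a fitted effect of over 30% in size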); details: CHO-K1 viability, CellTiter-Glo luminescence, 3 h; series mostly up to 154 µM
In short: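 CHO-K1 wt, 1000 cells/well, o/n 37C; cpds 15 conc, 3 h 37C, 0.76% DMSO; CellTiter-Glo, 30 min RT, luminescence.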

[2] = qHTS assay to identify small molecule antagonists of the estrogen related receptor (ERR) signaling pathway from Tox21 library (AID 1224848); details: ERR reporter cell line, luciferase antagonist mode, 18 h; series mostly up to 92.4 µM; further: nearly all actives have a fitted effect of over 50% in size; further: potency means the concentration at half of the fitted maximal effect
In short: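 ERR cell line, 2,000 cells/well. 6 h settle, then compound (DMSO) added; 18 h at 37 C; ONE-Glo luminescence after 30 min RT.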

[3] = qHTS assay to identify small molecule agonists of the estrogen related receptor (ERR) signaling pathway from Tox21 library (AID 1224849; calls by dose curve; further: nearly all actives have a fitted effect of over 15% in size); details: ERR reporter cell line, ONE-Glo luciferase, 18 h
In short: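 Cells carrying the ERR reporter were plated and allowed to settle for 6 h, exposed to library compounds for 18 h at 37 C, then lysed with ONE-Glo and luminescence measured.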

[4] = qHTS RealTime-Glo MT Cell Viability Assay in HepG2 cells - 24 hour (AID 1224867); details: RealTime-Glo luminescence; series mostly up to 76.8 µM; further: nearly all actives have a fitted effect of over 50% in size
In short: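 Viability was tracked continuously by NanoLuc luminescence from prosubstrate reduced by living HepG2 cells, at successive time points over 40 h of compound exposure. Cells with reagent were preincubated 5 h at 37 °C before compound addition.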

[5] = qHTS RealTime-Glo MT Cell Viability Assay in HEK293 cells - 32 hour (AID 1224868); details: RealTime-Glo luminescence; series mostly up to 76.8 µM; further: nearly all actives have a fitted effect of over 50% in size; further: potency means the concentration at half of the fitted maximal effect
In short: (§1)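 Viability tracked continuously by luminescence as live cells reduce a prosubstrate for NanoLuc; HEK293 cells preincubated 5 h, compound-treated at 37 C, and read at 0, 8, 16, 24, 32 and 40 h.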

[6] = A CellTox Green Cytotoxicity Assay to monitor cytotoxicity in HEK293 cells - 0 hour (AID 1224869); details: CellTox Green fluorescence; series mostly up to 76.8 µM; further: nearly all actives have a fitted effect of over 50% in size
In short: (§2)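 Cells (HEK293, 600/well) and dye reagent are dispensed together. After 5 h at 37 C, 23 nL compound is pinned in. Plates stay at 37 C for 40 h with fluorescence read at 0h, 8h, 16h, 24h, 32h and 40h.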

[7] = qHTS RealTime-Glo MT Cell Viability Assay in HepG2 cells - 40 hour (AID 1224870); details: RealTime-Glo luminescence; series mostly up to 76.8 µM; further: nearly all actives have a fitted effect of over 50% in size
In short: (§3)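 Real-time viability: cells seeded at 600 per well together with NanoLuc and cell-permeant prosubstrate, compounds added after 5 h incubation. Luminescence tracked at 0, 8, 16, 24, 32 and 40 h of exposure.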

[8] = A CellTox Green Cytotoxicity Assay to monitor cytotoxicity in HEK293 cells - 40 hour (AID 1224871); details: CellTox Green fluorescence; series mostly up to 76.8 µM; further: nearly all actives have a fitted effect of over 45% in size
In short: as §2

[9] = qHTS RealTime-Glo MT Cell Viability Assay in HEK293 cells - 16 hour (AID 1224872); details: RealTime-Glo luminescence; series mostly up to 76.8 µM
In short: as §1

[10] = qHTS RealTime-Glo MT Cell Viability Assay in HepG2 cells - 8 hour (AID 1224873); details: RealTime-Glo luminescence; series mostly up to 76.8 µM; further: nearly all actives have a fitted effect of over 55% in size
In short: as §3

SMILES	Potency [1]	Potency [2]	activity change, positive = activation ([3]; at 92.4 µM (top of the series))	outcome [4]	Potency [5]	Potency [6]	outcome [7]	Potency [8]	outcome [9]	outcome [10]	activity change, positive = activation ([3]; at 42.5 µM (top of the series))
O=c1ccc(=O)[nH][nH]1	inactive	inactive	3.51% (inactive) and 9.01% (inactive)	inactive	inactive	inactive	inactive	inactive	inactive	inactive	
O=[N+]([O-])c1ccccc1	inactive	inactive	8.72% (inactive) and 8.25% (inactive)	inactive	inactive	inactive	inactive	inactive	inactive	inactive	
COC(=O)NS(=O)(=O)c1ccc(N)cc1	inactive	inactive	6.12% (inactive) and 0.416% (inactive)	inactive	inactive	inactive	inactive	inactive	inactive	inactive	
Nc1ccccc1C(=O)O	inactive	inactive	6.82% (inactive)	inactive	inactive	inactive	inactive	inactive	inactive	inactive	5.44% (inactive)
CCOC(=O)c1ccccc1C(=O)OCC	inactive	inactive	2.2% (inactive) and 2.35% (inactive)	inactive	inactive	inactive	inactive	inactive	inactive	inactive	
Cc1cccc([N+](=O)[O-])c1	inactive	inactive	5.45% (inactive) and 0.517% (inactive)	inactive	inactive	inactive	inactive	inactive	inactive	inactive	
COC(=O)c1ccccc1C(=O)OC	inactive	inactive	-0.694% (inactive) and 10.9% (active)	inactive	inactive	inactive	inactive	inactive	inactive	inactive	
CC(C)C1(C)N=C(c2nc3ccccc3cc2C(=O)O)NC1=O (centres undefined)	inactive	inactive	3.26% (inactive) and 5.33% (inactive)	inactive	inactive	inactive	inactive	inactive	inactive	inactive	
CC(=O)C=C(C)C	inactive	inactive	0.13% (inactive) and 3.17% (inactive)	inactive	inactive	inactive	inactive	inactive	inactive	inactive	
CNC(=O)Oc1ccccc1OC(C)C	inactive	inactive	0.314% (inactive)	inactive	inactive	inactive	inactive	inactive	inactive	inactive	
Clc1cccc(Cl)c1Cl	inactive	inactive	0.683% (inactive)	inactive	inactive	inactive	inactive	inactive	inactive	inactive	
Cn1cc(-c2ccccc2)c(=O)c(-c2cccc(C(F)(F)F)c2)c1	inactive	inactive	-9.79% (inactive) and -18.6% (inactive)	inactive	inactive	inactive	inactive	inactive	inactive	inactive	
BrCCBr	inactive	inactive	3.43% (inactive) and 4.88% (inactive)	inactive	inactive	inactive	inactive	inactive	inactive	inactive	
CC(C)(C)OOC(C)(C)C	inactive	inactive	-1.09% (inactive)	inactive	inactive	inactive	inactive	inactive	inactive	inactive	6.85% (inactive)
OC(O)C(Cl)(Cl)Cl	inactive	inactive	-4.47% (inactive)	inactive	inactive	inactive	inactive	inactive	inactive	inactive	0.553% (inactive)
O=c1[nH]c(=O)[nH]c(=O)[nH]1	inactive	inactive	1.86% (inactive) and -0.392% (inactive)	inactive	inactive	inactive	inactive	inactive	inactive	inactive	
CN=C=S	inactive	inactive	0.382% (inactive) and 8.43% (inactive)	inactive	inactive	inactive	inactive	inactive	inactive	inactive	
CC(C)N1C(=O)c2ccccc2NS1(=O)=O	inactive	inactive	-10.6% (inactive) and -6.56% (inactive)	inactive	inactive	inactive	inactive	inactive	inactive	inactive	
C=CC(N)=O	inactive	inactive	7.14% (inactive)	inactive	inactive	inactive	inactive	inactive	inactive	inactive	
COc1ccc2c3c1O[C@H]1[C@@H](O)C=C[C@H]4[C@@H](C2)N(C)CC[C@@]341	inactive	26.9 µM (active) and inactive	-50.6% (inactive) and -3.7% (inactive)	inactive	43 µM (active) and inactive	inactive	inactive	inactive	inactive	inactive	
CON(C)C(=O)Nc1ccc(Cl)c(Cl)c1	inactive	inactive	-4.36% (inactive) and -0.559% (inactive)	inactive	43.6 µM (active)	inactive	inactive	inactive	inactive	inactive	
COCCl	inactive	inactive	-18.8% (inactive)	inactive	inactive	inactive	inactive	inactive	inactive	inactive	1.1% (inactive)
